# Assay results as given in ChEMBL document CHEMBL3988442, “University of Dundee, Small-Polar-MMV Screening Library” (2021).
# For some of these results: Results with a measured potency or affinity are listed apart.
# Tests used:
# Set-up in all cases: scale not given: direction of the effect not stated beside the values
# [1] = target: Protein translocase subunit SecA (Escherichia coli (strain K12)) (UniProt P10408); assay: Assay to Identify E. coli SecA ATPase Inhibitors; format: functional; details: 30 µM
# [2] = target: T1, Ubiquitin-activating enzyme e1, putative (Leishmania donovani (strain BPK282A1)) (UniProt E9BSI1); assay: Leishmania donovani Ubiquitin Activating Enzyme (LdE1); format: functional; details: 30 µM
# T1 sequence (whole entry): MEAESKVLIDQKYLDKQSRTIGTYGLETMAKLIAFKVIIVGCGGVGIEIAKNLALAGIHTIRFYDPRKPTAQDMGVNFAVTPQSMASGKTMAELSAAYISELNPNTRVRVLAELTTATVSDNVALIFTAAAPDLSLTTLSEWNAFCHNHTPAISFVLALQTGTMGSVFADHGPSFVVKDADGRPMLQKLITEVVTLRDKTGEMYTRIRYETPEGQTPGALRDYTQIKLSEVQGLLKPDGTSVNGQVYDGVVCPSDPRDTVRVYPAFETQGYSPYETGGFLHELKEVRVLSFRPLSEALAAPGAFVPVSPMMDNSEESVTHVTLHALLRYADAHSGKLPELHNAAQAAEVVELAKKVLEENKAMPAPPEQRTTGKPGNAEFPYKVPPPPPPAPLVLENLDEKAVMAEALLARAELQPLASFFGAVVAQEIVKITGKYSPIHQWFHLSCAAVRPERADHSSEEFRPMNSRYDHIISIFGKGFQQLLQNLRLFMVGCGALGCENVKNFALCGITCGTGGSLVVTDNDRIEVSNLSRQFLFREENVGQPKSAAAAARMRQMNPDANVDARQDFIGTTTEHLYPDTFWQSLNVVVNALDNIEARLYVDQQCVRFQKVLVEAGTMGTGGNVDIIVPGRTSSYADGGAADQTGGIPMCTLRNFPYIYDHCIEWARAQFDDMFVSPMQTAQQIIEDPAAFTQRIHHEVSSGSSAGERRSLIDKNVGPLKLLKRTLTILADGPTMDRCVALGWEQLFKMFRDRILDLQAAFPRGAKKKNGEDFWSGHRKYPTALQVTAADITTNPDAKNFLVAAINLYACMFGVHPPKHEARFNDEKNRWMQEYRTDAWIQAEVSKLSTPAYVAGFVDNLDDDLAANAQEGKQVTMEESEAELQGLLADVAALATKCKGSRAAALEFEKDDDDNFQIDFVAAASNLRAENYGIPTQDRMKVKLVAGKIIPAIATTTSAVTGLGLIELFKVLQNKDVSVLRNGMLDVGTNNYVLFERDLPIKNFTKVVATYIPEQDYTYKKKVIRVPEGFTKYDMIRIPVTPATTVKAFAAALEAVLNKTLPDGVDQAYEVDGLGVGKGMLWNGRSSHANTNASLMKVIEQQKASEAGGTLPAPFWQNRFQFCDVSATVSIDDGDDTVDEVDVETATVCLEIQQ
# [3] = target: AMP-activated protein kinase, AMPK (Homo sapiens) (UniProt P54646+O43741+P54619+Q9UGJ0+Q9Y478+Q13131+Q9UGI9); assay: AMP-dependent Kinase enzyme assay. An in vitro enzyme assay that detects ADP turnover that is directly proportional to AMPK activity. This uses naive AMPK that is activated during the assay with MK-8722; format: functional; details: 30 µM
# [4] = target: Sialic acid-binding Ig-like lectin 9 (Homo sapiens) (UniProt Q9Y336); assay: Hs-Siglec9 ALPHAscreen SOP 20170721; details: 10 µM
# Trypanosoma cruzi = assay: Trypanosoma cruzi phosphomannomutase and mannose-1-phosphate guanylyltransferase assay; format: functional; details: 10 µM
# [5] = target: T2, Arginase-2, mitochondrial (Homo sapiens) (UniProt P78540); assay: in vitro enzyme assay to detect the production of urea directly proportional to the activity of Arginase II; format: functional; details: 33.3 µM; further: in the data most compounds retested in dose-response had high values
# T2 sequence (whole entry): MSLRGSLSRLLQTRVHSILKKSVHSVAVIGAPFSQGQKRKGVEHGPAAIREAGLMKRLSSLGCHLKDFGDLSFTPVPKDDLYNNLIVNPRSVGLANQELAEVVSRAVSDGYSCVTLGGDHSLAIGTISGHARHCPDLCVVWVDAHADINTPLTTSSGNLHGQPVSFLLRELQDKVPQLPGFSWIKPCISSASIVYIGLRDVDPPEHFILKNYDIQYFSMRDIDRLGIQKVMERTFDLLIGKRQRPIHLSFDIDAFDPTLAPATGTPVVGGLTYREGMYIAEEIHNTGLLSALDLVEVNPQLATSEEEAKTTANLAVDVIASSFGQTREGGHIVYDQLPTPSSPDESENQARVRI
# [6] = target: T3, Proteasome subunit beta (Trypanosoma cruzi) (UniProt O96673); assay: Trypanosoma cruzi proteasome chymotrypsin-like activity (TcProtChymo) assay.; further: in the data most compounds retested in dose-response had high values; format: functional; details: 9.37 µM
# T3 sequence (whole entry): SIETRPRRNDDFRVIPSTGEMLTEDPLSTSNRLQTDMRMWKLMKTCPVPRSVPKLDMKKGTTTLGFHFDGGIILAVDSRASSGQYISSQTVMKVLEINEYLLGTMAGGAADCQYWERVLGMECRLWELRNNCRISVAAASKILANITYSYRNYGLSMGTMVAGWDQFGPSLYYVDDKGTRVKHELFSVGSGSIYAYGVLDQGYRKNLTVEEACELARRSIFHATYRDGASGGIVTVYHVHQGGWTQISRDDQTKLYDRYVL
# Homo sapiens = organism: Homo sapiens; assay: To identify inhibition of the IFN signalling (Jak-Stat) pathway via expression of an eGFP reporter gene under the control of an IFN-stimulated response element (ISRE) containing MxA promoter.; format: functional; details: 30 µM
# [7] = target: T4, Tyrosyl-tRNA synthetase, putative (Trypanosoma cruzi (strain CL Brener)) (UniProt Q4DSP6); assay: Trypanosoma cruzi tyrosyl tRNA synthetase (TcYRS) _High Tyrosine SOP; format: functional; details: 30 µM; further: in the data most compounds retested in dose-response had high values
# T4 sequence (whole entry): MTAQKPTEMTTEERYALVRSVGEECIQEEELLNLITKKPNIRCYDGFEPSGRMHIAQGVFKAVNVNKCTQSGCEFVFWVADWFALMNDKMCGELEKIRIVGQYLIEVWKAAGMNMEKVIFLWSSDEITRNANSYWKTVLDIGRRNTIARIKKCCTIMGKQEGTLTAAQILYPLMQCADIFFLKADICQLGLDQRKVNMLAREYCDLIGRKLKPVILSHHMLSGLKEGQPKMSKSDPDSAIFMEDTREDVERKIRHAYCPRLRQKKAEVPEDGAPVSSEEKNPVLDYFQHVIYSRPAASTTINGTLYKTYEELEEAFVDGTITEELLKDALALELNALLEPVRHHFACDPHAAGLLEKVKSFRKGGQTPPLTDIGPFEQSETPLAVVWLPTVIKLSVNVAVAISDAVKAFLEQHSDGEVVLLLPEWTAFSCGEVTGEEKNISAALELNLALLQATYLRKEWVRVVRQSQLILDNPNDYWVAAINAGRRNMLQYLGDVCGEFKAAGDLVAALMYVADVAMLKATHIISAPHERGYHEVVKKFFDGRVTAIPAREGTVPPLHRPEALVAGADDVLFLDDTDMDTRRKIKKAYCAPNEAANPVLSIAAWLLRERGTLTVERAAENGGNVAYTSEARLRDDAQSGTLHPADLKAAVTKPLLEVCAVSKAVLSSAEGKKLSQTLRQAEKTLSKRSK
# [8] = target: T4, Tyrosyl-tRNA synthetase, putative (Trypanosoma cruzi (strain CL Brener)); assay: Trypanosoma cruzi tyrosyl tRNA synthetase (TcYRS) SOP; format: functional; details: 30 µM
# [9] = target: Chromo domain-containing protein 1 (Saccharomyces cerevisiae (strain ATCC 204508 / S288c) (Baker's yeast)) (UniProt P32657); assay: ScCHD-1 Enzyme Inhibition Assay; format: functional; details: 30 µM; further: in the data most compounds retested in dose-response had high values
# Chromo domain-containing protein 1 (Saccharomyces cerevisiae (strain ATCC 204508 / S288c) (Baker's yeast)), sequence (P32657 whole entry, the tested form may be a part): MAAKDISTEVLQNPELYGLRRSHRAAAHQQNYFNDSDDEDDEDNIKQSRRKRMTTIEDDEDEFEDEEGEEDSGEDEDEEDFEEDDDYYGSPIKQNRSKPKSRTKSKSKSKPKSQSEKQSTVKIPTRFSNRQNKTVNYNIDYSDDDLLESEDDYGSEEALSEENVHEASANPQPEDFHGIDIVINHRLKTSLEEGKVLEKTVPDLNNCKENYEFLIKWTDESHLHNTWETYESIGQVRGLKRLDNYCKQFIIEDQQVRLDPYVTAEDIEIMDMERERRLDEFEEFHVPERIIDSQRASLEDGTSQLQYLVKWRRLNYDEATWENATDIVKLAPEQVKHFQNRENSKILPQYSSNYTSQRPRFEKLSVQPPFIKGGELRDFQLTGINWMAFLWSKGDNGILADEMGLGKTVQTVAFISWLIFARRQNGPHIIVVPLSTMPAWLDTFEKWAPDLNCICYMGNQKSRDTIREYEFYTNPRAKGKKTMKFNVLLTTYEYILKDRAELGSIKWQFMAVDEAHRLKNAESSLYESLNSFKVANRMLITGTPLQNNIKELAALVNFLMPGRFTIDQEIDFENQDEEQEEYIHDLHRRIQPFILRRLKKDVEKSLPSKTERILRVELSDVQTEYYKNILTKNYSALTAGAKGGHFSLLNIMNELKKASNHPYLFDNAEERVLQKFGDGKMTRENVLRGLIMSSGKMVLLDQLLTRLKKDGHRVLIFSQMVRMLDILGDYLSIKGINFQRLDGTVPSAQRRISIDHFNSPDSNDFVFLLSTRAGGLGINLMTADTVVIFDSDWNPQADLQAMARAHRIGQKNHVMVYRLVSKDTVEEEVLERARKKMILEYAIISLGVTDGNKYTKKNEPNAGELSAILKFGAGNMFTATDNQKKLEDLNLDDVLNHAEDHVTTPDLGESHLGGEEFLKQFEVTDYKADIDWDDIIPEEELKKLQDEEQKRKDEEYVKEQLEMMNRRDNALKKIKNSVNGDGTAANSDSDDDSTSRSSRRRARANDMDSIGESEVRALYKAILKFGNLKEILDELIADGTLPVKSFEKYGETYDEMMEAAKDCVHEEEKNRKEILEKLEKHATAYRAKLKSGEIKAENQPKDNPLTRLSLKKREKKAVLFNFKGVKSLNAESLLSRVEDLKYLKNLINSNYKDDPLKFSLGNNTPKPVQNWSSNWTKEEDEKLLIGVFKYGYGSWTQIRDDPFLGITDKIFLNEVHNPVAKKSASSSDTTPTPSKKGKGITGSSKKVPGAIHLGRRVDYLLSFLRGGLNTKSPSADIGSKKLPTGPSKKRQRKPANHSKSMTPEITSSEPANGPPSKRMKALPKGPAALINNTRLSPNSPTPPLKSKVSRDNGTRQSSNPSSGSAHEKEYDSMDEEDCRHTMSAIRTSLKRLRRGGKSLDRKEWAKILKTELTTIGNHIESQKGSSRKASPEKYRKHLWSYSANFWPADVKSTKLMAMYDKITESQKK
# Sialic acid-binding Ig-like lectin 9 (Homo sapiens), sequence (Q9Y336 whole entry): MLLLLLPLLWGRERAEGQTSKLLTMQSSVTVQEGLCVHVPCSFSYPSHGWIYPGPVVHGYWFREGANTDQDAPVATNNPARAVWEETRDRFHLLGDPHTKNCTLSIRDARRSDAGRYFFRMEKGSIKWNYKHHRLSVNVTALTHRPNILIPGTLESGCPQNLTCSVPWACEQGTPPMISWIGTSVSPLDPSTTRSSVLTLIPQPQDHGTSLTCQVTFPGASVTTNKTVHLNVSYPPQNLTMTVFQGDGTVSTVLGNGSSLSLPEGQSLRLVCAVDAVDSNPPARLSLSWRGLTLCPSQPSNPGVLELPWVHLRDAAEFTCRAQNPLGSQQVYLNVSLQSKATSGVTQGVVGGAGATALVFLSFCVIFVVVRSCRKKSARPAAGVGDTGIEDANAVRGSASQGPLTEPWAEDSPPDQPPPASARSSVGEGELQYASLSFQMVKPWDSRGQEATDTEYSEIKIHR
# Protein translocase subunit SecA (Escherichia coli (strain K12)), sequence (P10408 whole entry): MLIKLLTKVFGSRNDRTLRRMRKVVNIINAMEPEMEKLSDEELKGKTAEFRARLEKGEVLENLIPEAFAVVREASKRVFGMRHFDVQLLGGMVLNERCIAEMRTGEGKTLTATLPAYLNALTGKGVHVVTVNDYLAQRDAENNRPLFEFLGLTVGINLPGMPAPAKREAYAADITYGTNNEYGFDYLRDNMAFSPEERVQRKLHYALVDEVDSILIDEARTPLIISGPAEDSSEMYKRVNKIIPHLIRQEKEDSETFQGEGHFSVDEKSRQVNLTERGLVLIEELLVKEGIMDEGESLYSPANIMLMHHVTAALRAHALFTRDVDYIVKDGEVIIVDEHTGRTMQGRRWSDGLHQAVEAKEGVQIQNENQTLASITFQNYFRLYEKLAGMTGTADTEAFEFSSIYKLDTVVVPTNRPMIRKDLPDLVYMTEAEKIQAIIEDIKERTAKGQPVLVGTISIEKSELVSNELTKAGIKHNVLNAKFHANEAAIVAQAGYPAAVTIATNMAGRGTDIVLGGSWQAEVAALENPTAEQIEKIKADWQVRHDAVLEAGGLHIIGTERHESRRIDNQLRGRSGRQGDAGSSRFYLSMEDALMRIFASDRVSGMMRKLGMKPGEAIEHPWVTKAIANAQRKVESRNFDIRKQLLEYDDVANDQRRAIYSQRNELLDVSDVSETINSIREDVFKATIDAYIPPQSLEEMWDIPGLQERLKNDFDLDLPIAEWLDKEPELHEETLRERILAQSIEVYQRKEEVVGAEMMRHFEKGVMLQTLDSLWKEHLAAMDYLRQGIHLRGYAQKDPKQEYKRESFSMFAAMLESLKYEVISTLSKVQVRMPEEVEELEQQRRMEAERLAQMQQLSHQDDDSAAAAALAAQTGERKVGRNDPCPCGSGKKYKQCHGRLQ
SMILES,Percent Effect [1],Percent Effect [2],Percent Effect [3],Percent Effect [4],Percent Effect (Trypanosoma cruzi),Percent Effect [5],Percent Effect [6],Percent Effect (Homo sapiens),Percent Effect [7],Percent Effect [8],Percent Effect [9]
CCS(=O)(=O)N1CCC(c2cc3n(n2)[C@@H](C(F)(F)F)C[C@@H](C)N3)CC1,-3.21%,9.46%,-29.7%,-2.76%,-4.15%,2.09%,4.37%,11.3%,-1.07%,6.49%,-7.22%
CC(C)S(=O)(=O)NCC1CCCN(C(=O)c2ccc3c(c2)CCC3)C1 (stereo unspecified),-5.88%,5.48%,5.06%,-5.74%,0.588%,-2.27%,7.28%,16.7%,1.07%,7.5%,-5.72%
CS(=O)(=O)N1CCC(C(=O)NC(Cc2ccsc2)c2ccccn2)CC1 (stereo unspecified),-4.27%,6.76%,8.49%,4.61%,2.17%,1.16%,4.84%,13.2%,5.38%,9.09%,-8.15%
CCOCCCNC(=O)c1cc(C)nc(N2CCCC2)n1,-10.2%,12%,-12.6%,7.96%,4.91%,-11.1%,5.36%,8.1%,1.06%,10.3%,-14%
c1cnn(Cc2nnc(C3CCN(C4CCOCC4)CC3)n2C2CC2)c1,-7.04%,13.3%,-7%,24.9%,3.99%,5.73%,16.2%,12.2%,7.1%,16.1%,103%
Cc1cnn(CC2CCCCN2C(=O)CN(C)C2CC2)c1 (stereo unspecified),0.161%,26.6%,-0.801%,-3.2%,-0.103%,-1.94%,16.8%,-1.15%,6.25%,15.2%,-24%
Cc1cc(CN(Cc2cccs2)CC2CCCO2)no1 (stereo unspecified),-4.05%,1.27%,10.8%,3.07%,-1.33%,4.95%,6%,6.19%,-5.21%,0%,16.7%
CCc1nc(C2CCCN2Cc2nc(C3CC3)no2)no1 (stereo unspecified),-0.343%,2.6%,-1.94%,16.2%,2.65%,-12.4%,9.15%,-6.21%,0%,1.24%,-6.42%
CN1CCCc2cc(CNC(=O)c3ccc(NC4CC4)nc3)ccc21,-1.41%,6.33%,52%,6.12%,-0.923%,2.8%,0.515%,-2.19%,6.25%,10.1%,-6.23%
Cc1nnc2n1CCN(CCS(=O)(=O)c1ccccc1)C2,-2.96%,15.6%,2.16%,8.34%,1.69%,-3.2%,-2.03%,27.6%,2.91%,14.6%,-8%
CCn1cc(CN(C)S(=O)(=O)c2ccc(Cl)cc2)cn1,-0.763%,14.7%,0.176%,-5.16%,-1.97%,-10%,10.3%,15%,4.23%,7.69%,-9.85%
